# Assay results as given in ChEMBL document CHEMBL1961873, “Compounds: GSK PKIS; Assays: Nanosyn kinase panel” (2012).
# Legend:
# [1] = target: Calcium/calmodulin-dependent protein kinase type II subunit alpha (Homo sapiens) (UniProt Q9UQM7); conditions: at 1 µM;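 also: reported value is a mean percent inhibition of CAMK2A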
# [2] = target: Calcium/calmodulin-dependent protein kinase type II subunit delta (Homo sapiens) (UniProt Q13557); conditions: at 0.1 µM
# [3] = target: Calcium/calmodulin-dependent protein kinase type II subunit delta (Homo sapiens) (UniProt Q13557); conditions: at 1 µM
# [4] = target: T1, Calcium/calmodulin-dependent protein kinase type IV (Homo sapiens) (UniProt Q16566); conditions: at 0.1 µM
# T1 sequence (whole entry): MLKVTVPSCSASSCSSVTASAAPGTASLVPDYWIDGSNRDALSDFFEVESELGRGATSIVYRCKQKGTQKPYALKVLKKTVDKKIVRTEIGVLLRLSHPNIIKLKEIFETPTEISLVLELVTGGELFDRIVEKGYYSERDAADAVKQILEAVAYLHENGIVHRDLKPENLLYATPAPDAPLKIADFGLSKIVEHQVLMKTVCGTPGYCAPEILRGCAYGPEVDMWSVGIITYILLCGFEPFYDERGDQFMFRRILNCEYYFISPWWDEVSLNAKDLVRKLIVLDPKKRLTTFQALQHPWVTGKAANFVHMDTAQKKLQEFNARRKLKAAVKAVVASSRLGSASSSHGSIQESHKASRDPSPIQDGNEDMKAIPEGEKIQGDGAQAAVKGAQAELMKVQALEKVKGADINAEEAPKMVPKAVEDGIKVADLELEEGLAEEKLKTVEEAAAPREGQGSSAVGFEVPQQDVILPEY
# [5] = target: T1, Calcium/calmodulin-dependent protein kinase type IV (Homo sapiens); conditions: at 1 µM
# [6] = target: T2, Serine/threonine-protein kinase Chk1 (Homo sapiens) (UniProt O14757); conditions: at 0.1 µM
# T2 sequence (whole entry): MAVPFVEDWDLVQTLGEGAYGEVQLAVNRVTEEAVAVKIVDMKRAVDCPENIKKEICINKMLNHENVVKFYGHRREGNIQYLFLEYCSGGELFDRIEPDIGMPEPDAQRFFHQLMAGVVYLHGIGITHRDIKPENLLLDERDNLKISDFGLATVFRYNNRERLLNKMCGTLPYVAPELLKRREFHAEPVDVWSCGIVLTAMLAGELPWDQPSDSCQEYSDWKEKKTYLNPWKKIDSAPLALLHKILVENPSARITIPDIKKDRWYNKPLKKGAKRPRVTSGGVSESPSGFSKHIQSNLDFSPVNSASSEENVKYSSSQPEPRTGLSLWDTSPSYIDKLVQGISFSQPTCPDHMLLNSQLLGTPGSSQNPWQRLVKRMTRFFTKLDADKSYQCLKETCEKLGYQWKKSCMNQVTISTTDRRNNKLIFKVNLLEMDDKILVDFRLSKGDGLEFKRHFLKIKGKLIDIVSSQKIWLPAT
# [7] = target: T2, Serine/threonine-protein kinase Chk1 (Homo sapiens); conditions: at 1 µM
# [8] = target: Serine/threonine-protein kinase Chk2 (Homo sapiens) (UniProt O96017); conditions: at 0.1 µM
# [9] = target: Serine/threonine-protein kinase Chk2 (Homo sapiens) (UniProt O96017); conditions: at 1 µM
# [10] = target: Death-associated protein kinase 1 (Homo sapiens) (UniProt P53355); conditions: at 0.1 µM
# [11] = target: Death-associated protein kinase 1 (Homo sapiens) (UniProt P53355); conditions: at 1 µM
# [12] = target: T3, Serine/threonine-protein kinase DCLK2 (Homo sapiens) (UniProt Q8N568); conditions: at 0.1 µM
# T3 sequence (whole entry): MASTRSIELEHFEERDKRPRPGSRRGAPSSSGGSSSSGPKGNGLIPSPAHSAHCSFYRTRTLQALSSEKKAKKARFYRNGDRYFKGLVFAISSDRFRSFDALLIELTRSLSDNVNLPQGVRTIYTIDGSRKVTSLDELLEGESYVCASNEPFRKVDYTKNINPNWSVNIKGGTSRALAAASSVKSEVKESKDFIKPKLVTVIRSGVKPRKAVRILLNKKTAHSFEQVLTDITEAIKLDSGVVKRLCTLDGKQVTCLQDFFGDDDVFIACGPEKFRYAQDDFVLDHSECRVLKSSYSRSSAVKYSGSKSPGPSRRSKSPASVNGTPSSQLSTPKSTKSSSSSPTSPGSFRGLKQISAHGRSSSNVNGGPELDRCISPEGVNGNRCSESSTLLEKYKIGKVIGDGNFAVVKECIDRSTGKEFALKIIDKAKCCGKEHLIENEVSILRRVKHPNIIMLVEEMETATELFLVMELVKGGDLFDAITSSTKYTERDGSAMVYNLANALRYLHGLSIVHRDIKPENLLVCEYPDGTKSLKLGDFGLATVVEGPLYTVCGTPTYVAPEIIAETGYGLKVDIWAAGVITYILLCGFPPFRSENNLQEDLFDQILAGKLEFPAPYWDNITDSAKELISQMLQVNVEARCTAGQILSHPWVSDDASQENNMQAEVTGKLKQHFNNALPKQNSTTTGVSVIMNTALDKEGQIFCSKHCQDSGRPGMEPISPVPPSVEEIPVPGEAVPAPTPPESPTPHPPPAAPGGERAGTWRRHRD
# [13] = target: MAP kinase-activated protein kinase 2 (Homo sapiens) (UniProt P49137); conditions: at 0.1 µM
# [14] = target: MAP kinase-activated protein kinase 2 (Homo sapiens) (UniProt P49137); conditions: at 1 µM
# [15] = target: MAP kinase-activated protein kinase 3 (Homo sapiens) (UniProt Q16644); conditions: at 0.1 µM
# [16] = target: MAP kinase-activated protein kinase 3 (Homo sapiens) (UniProt Q16644); conditions: at 1 µM
# [17] = target: Serine/threonine-protein kinase MARK1 (Homo sapiens) (UniProt Q9P0L2); conditions: at 0.1 µM
# [18] = target: Serine/threonine-protein kinase MARK1 (Homo sapiens) (UniProt Q9P0L2); conditions: at 1 µM
# [19] = target: MAP/microtubule affinity-regulating kinase 3 (Homo sapiens) (UniProt P27448); conditions: at 0.1 µM;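 also: mean percent inhibition of MARK3 kinase activity, measured within the GSK PKIS screening panel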
# [20] = target: T3, Serine/threonine-protein kinase DCLK2 (Homo sapiens); conditions: at 1 µM
# Sequence of MAP/microtubule affinity-regulating kinase 3 (Homo sapiens) (P27448 whole entry, looked up): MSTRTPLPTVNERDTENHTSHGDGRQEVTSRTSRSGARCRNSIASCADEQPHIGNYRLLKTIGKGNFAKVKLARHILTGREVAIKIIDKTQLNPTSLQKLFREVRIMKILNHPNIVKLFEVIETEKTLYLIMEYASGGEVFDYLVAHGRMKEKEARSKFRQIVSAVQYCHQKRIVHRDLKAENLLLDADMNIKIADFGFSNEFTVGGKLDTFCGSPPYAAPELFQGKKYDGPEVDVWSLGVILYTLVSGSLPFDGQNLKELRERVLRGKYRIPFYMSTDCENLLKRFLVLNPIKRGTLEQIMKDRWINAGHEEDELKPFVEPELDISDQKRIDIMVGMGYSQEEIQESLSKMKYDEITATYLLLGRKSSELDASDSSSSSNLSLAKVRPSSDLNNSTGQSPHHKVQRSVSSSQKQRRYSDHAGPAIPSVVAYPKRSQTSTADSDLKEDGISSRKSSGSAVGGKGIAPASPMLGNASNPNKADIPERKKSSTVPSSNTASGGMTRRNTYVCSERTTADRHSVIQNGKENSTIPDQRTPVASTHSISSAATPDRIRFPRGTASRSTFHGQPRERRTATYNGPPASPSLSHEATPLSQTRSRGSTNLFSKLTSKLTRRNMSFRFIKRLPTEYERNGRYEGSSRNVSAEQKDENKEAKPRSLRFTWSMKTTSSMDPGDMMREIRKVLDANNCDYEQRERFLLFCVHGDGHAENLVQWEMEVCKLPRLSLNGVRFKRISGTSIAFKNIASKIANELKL
# Sequence of Death-associated protein kinase 1 (Homo sapiens) (P53355 whole entry, looked up): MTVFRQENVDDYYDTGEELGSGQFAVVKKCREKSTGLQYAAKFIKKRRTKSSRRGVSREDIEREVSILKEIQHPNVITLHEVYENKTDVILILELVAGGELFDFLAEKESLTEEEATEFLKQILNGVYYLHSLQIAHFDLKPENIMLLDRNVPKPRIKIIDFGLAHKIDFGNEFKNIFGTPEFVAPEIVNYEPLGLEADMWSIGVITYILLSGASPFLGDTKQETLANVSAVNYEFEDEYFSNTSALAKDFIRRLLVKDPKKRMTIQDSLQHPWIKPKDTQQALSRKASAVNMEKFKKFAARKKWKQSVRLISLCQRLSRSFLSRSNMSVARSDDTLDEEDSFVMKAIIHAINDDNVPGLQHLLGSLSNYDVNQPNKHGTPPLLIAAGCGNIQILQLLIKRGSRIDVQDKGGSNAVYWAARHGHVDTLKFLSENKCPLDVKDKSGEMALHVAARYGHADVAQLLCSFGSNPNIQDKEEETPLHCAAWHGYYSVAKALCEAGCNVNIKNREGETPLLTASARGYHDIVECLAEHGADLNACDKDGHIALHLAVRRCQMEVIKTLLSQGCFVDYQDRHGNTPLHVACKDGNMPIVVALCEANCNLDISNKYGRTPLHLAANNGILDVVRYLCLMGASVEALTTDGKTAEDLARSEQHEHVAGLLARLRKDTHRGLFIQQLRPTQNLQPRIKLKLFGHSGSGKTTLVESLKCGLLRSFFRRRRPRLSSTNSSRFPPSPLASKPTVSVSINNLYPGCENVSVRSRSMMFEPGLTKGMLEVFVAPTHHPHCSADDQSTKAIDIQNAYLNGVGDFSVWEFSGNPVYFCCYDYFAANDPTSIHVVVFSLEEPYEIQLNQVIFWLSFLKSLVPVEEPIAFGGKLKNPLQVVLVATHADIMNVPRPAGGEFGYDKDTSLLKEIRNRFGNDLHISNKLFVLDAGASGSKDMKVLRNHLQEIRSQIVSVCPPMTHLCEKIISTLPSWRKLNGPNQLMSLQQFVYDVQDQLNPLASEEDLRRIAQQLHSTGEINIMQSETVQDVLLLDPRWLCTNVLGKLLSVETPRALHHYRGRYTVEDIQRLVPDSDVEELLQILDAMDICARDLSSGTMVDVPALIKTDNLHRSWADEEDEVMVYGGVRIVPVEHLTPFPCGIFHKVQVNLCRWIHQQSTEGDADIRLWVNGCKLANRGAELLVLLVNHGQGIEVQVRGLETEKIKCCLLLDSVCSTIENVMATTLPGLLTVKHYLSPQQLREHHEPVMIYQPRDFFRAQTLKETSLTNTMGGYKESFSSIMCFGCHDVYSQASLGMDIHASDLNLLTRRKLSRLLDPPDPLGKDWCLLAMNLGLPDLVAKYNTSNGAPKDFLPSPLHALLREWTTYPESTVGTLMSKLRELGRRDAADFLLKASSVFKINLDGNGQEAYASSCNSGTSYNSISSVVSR
# Sequence of Calcium/calmodulin-dependent protein kinase type II subunit alpha (Homo sapiens) (Q9UQM7 whole entry): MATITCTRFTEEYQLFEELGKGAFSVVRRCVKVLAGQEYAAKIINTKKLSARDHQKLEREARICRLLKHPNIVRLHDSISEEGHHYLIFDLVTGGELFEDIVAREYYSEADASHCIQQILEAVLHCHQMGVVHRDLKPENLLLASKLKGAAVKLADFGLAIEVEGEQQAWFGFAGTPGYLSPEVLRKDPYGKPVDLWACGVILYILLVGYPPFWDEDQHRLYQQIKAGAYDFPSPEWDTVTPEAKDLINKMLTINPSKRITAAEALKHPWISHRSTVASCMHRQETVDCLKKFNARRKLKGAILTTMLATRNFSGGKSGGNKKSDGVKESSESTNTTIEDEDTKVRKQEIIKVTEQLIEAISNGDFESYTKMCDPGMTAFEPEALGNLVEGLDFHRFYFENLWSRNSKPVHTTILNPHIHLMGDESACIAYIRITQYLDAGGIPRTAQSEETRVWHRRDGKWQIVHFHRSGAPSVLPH
# Sequence of Serine/threonine-protein kinase Chk2 (Homo sapiens) (O96017 whole entry): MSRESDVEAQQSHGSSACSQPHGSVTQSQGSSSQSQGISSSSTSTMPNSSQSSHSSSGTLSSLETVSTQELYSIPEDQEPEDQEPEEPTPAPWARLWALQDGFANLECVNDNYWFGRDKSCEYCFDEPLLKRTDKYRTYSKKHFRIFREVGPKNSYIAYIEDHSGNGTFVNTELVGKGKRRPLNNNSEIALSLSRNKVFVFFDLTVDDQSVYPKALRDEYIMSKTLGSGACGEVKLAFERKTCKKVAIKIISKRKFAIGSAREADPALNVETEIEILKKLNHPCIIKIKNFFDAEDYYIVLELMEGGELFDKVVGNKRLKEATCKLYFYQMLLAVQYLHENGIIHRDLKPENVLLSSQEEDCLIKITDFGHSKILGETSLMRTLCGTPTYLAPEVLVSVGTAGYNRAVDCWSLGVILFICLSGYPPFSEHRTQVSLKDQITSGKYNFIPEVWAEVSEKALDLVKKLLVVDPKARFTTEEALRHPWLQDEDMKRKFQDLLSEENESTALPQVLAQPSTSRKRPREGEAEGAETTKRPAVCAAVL
# Sequence of MAP kinase-activated protein kinase 2 (Homo sapiens) (P49137 whole entry, looked up): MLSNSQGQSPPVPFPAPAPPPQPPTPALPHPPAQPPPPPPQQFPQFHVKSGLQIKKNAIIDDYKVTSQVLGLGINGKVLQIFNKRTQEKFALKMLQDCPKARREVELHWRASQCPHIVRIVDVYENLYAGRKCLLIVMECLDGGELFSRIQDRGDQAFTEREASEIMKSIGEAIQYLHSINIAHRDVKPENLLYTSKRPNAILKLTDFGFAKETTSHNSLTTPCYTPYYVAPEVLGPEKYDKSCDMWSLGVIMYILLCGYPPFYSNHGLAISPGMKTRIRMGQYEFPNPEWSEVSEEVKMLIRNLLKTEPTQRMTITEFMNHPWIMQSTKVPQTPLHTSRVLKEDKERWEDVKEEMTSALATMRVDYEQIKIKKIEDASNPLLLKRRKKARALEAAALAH
# Sequence of Serine/threonine-protein kinase MARK1 (Homo sapiens) (Q9P0L2 whole entry, looked up): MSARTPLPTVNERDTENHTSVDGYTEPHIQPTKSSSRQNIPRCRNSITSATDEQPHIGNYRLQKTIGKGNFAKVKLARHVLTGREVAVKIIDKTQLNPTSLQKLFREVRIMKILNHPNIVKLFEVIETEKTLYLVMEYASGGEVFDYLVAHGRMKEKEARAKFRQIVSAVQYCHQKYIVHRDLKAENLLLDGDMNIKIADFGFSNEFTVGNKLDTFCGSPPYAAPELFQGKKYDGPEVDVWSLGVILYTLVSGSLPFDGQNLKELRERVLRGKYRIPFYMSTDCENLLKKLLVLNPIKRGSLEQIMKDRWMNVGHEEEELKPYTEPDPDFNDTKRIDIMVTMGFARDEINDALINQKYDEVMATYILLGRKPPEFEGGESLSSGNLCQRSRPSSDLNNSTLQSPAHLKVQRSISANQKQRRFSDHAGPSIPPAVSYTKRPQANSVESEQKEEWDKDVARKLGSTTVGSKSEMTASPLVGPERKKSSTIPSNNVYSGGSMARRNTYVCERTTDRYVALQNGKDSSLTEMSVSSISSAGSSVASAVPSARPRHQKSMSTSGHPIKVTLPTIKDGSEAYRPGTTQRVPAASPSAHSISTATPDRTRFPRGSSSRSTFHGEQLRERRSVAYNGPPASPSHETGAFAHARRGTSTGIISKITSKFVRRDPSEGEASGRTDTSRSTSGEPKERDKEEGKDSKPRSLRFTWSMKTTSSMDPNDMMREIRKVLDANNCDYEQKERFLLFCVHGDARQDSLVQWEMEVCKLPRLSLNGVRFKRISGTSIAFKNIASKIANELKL
# Sequence of Calcium/calmodulin-dependent protein kinase type II subunit delta (Homo sapiens) (Q13557 whole entry): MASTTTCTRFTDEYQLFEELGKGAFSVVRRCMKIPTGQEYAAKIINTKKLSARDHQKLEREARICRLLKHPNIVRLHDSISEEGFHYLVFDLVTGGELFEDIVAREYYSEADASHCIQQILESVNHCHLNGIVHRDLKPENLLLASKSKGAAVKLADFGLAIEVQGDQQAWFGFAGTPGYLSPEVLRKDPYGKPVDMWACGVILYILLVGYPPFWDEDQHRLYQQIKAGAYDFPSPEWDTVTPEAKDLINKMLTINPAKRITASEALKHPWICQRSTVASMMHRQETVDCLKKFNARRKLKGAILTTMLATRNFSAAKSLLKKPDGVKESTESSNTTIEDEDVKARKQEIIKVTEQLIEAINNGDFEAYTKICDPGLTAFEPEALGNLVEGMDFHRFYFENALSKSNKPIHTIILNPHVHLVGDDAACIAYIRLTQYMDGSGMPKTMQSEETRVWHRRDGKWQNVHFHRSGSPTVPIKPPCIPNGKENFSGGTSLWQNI
SMILES,inhibition [1] [%],inhibition [2] [%],inhibition [3] [%],inhibition [4] [%],inhibition [5] [%],inhibition [6] [%],inhibition [7] [%],inhibition [8] [%],inhibition [9] [%],inhibition [10] [%],inhibition [11] [%],inhibition [12] [%],inhibition [13] [%],inhibition [14] [%],inhibition [15] [%],inhibition [16] [%],inhibition [17] [%],inhibition [18] [%],inhibition [19] [%],inhibition [20] [%]
Cc1ccc(C(=O)NC2CCCCC2)cc1-c1ccc(C(=O)NCC2CC2)cc1,4.57,4.88,2.35,3.22,3.67,6.06,5.14,1.33,1.29,3.76,5.32,3.45,0.37,0.95,1.78,4.53,1.97,0.65,3.7,–
Cc1nnc(-c2ccc(C)c(-c3ccc(C(=O)Nc4cccc(C#N)c4)cc3)c2)o1,1.16,1.1,1.51,-1.55,-0.84,0.73,0.92,1.03,4.05,3.42,2.66,0.99,1.02,0.1,5.27,16.3,1.96,4.25,2.09,–
CS(=O)(=O)CCNCc1ccc(-c2ccc3ncnc(Nc4ccc(OCc5ccccc5)c(Cl)c4)c3c2)o1,-1.87,-1.29,1.59,0.2,1.37,-6.61,-6.9,-6.13,-4.43,-9.06,–,-1.35,-3.32,-3.36,-5.03,-4.68,0.39,1.89,0.63,3.26
CN(C)c1cc2c(Nc3ccc4nc(Cc5ccccc5)[nH]c4c3)ncnc2cn1,4.09,4.46,4.05,1.47,-2.01,7.31,6.99,2.75,9.92,5.94,7.51,1.19,2.01,2.85,4.79,4.13,3.62,5.59,3.84,1.22
CCn1c(-c2nonc2N)nc2c(C#CC(C)(C)O)nc(OC[C@@H](N)c3ccccc3)cc21,0.34,-0.01,1.5,2.61,3.39,-5.33,7.52,-5.8,1.05,-8.66,-7.69,–,-3.81,-3.91,-6.12,-7.91,0.67,19.9,3.1,1.63
[O-][S+]1CCN(Cc2ccc(-c3ccc4ncnc(Nc5ccc(OCc6ccccc6)c(F)c5)c4c3)o2)CC1,2.39,2.36,2.19,0.91,0.5,0.15,3.65,2.23,7.61,2.43,3.11,1.91,0.41,0.42,0.85,3.94,1.63,2.55,2.88,3.92
CS(=O)(=O)CCNCc1nc(-c2ccc3ncnc(Nc4ccc(F)c(Cl)c4)c3c2)cs1,3.45,1.76,3.83,-0.31,0.31,2.71,3.9,-0.4,1.15,4.88,6.48,0.59,1.59,0.26,2.16,1.58,1.43,1.33,1.69,–
COc1cc2ncn(-c3cc(OCc4ccccc4Cl)c(C(N)=O)s3)c2cc1OC,-0.06,0.36,2.88,0.78,0.41,-4.54,-4.25,-4.95,-0.53,-8.75,–,-1.31,-2.81,-3.53,-5.38,-2.78,2.4,9.28,1.85,4.65
COc1ccc(-c2nn3ncccc3c2-c2ccnc(Nc3ccc(Cl)c(C(F)(F)F)c3)n2)cc1,0.35,0.24,-0.01,-1.57,-4.24,-0.59,-3.23,1.35,2.73,1.96,2.18,1.74,1.23,0.64,4.41,17.4,2.21,2.97,-0.96,–
N#Cc1c(NC(=O)c2cccc3ccccc23)sc2c1CCCC2,1.93,2.34,4.57,2.05,1.58,7.17,10.4,6.18,6.56,8.89,9.29,0.23,4.07,3.83,8.24,8.43,3.26,3.28,2.5,0.08
CCN1CCC(CC(=O)Nc2n[nH]c3nc(-c4cccs4)c(Br)cc23)CC1,-1.26,-1.29,7.67,0.29,-0.89,2.28,2.57,-3.64,-3.75,0.43,1.46,0.63,-2.22,-2.04,-2.21,-2.44,-2.56,-1.05,1,0.11
Fc1cccc(COc2ccc(Nc3ncnc4cc(-c5ccc[nH]5)sc34)cc2Cl)c1,0.84,1.12,2.72,1.44,1.44,-0.13,3.63,0.71,3.96,-1.32,-2.65,-2.61,-0.38,-0.64,0.31,-0.26,1.53,2.14,-1.42,–
COc1ccc(COc2ccc(Cc3cnc(N)nc3N)cc2OC)cc1,5.8,2.39,2.5,1.77,3.54,5.47,7.23,5.87,4.77,8.9,9.42,0.28,2.95,3.22,6.15,7.43,2.6,0.09,4.54,8.82
CC1=C(C(=O)Nc2ccc3[nH]ncc3c2)C(c2ccc(Cl)c(Cl)c2)CC(=O)N1 (stereo unspecified),2.88,2.72,3.98,1.22,2.09,-1.3,-0.85,1.4,4.28,-2.03,-1.58,–,0.89,-0.26,2.5,1.83,0.33,5.92,2.97,0.32
